D2 PAM-1 = positively modulates the human D2 dopamine receptor allosterically. AID 485347. potentiation, % at 10 µM. actives 0.34% (n = 340,000). HEK293 T-REx D2, calcium flux, EC20 dopamine potentiation;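 active means potentiation over 3 SD above the plate norm, cut at about 30% in these data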; further: 0% is about no effect
Target sequence (P14416 whole entry, looked up): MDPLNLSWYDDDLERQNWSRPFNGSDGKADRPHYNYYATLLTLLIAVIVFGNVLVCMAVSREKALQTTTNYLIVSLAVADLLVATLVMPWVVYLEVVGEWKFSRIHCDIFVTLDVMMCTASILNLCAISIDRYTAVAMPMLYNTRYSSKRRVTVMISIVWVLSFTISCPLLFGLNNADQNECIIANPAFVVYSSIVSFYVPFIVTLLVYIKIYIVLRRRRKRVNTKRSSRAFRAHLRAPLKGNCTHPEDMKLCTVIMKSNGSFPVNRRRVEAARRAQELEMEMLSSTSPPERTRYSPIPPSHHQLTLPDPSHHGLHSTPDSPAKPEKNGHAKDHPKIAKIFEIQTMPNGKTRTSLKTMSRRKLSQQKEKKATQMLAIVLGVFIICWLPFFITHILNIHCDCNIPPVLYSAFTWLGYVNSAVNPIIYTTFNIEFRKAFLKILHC
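Using a no-wash calcium dye in inducible, force-coupled HEK293 Trex cells expressing D2, we tracked fluorescence each second for 180 s after compound, then for 180 s after EC20 dopamine to detect augmented signalling.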
D2 ag-1 = activates the human D2 dopamine receptor. activation, % (no concentration beside the values). actives 0.084% (n = 360,000). DiscoveRx PathHunter D2 beta-arrestin, luminescence, 90 min; 100% = 57 uM dopamine signal; in the data active means activation above about 40%; inconclusive means between about 15% and that limit
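DiscoveRx PathHunter D2 beta-arrestin cells (2,100/well) attached overnight, then compound-stimulated 90 min at 37 C in HBSS/10 mM HEPES/0.1% Tween-20 buffer; beta-galactosidase complementation read by luminescence after 1 h at ambient temperature. Dopamine 57 uM final (EC100) as control.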
D2 PAM-2 = human D2 receptor positive allosteric modulation. P14416. DiscoveRx D2 beta-arrestin cells, luminescence, 90 min; 100% = 57 uM dopamine signal. potentiation, % (concentration not given with the values). actives 0.23% (n = 360,000); in the data active means potentiation above about 50%; inconclusive means mostly about 30% to 49%
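PathHunter beta-arrestin assay in DiscoveRx D2 cells. Compounds were added with an EC20 of dopamine (50 nM final) for 90 min at 37 deg C. Luminescence was read 1 h after detection reagent, with 57 uM dopamine as the EC100 control.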
D2 ag-2 = agonists of human D2 dopamine receptor | HEK293 T-REx D2 cells, calcium flux agonist mode | activation, % at 2 µM | P14416 | actives 0.53% (n = 340,000);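 active means activation over 3 SD above normal in the single-dose calcium agonist read, cut at about 30% in these data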; further: 0% is about no effect
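HEK293 Trex D2 cells, tetracycline-induced, o/n 30 C 5% CO2; no-wash Ca dye, RT 30–90 min; 10-cycle baseline, 23 nl cpd added, kinetic Ca read 180 s; agonist hits = positive Ca response.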
D2 antagonist = D2 dopamine receptor (human) antagonism | P14416 | HEK293 TREx D2 cells, calcium flux, dopamine EC80 | inhibition, % at 10 µM | actives 2% (n = 340,000); in the data active means inhibition above about 30%; inactive means below that, where a call was filed; further: 0% is about no effect
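Antagonism is scored as inhibition of an EC80 dopamine-evoked calcium signal in a force-coupled, tetracycline-inducible HEK293 T-REx D2 line, with compound present 180 s before agonist.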
Numbers without * were called inactive; ? = inconclusive; . = not tested or not shown. Most compounds without a hit are left out; they make up all but 2.4% or so of the library.

SMILES	D2 PAM-1	D2 ag-1	D2 PAM-2	D2 ag-2	D2 antagonist
Cc1ccc(NC(=O)CN(C)C(=O)CSc2ncc(C(F)(F)F)cc2Cl)cc1	-25.1	-3.1	-23.2	-1.4	93.0*
COc1ccccc1N1CCN(Cc2ccco2)CC1	-16.1	0.7	-5.6	4.1	-10.7
O=C(NCc1ccco1)c1ccc2sc([C@@H]3O[C@H](CO)[C@H](O)[C@H](O)[C@H]3O)nc2c1	.	-9.5	-9.6	.	.
COc1ccccc1NC(=S)N(CCCN(C)C)Cc1cc2cc3c(cc2[nH]c1=O)OCO3	15.3	-4.2	-2.8	.	-6.9
O=C(CC1COc2ccccc2O1)NCCc1ccccc1 (stereo unspecified)	-1.5	-1.5	-1.9	1.3	-2.1
CCc1ccc(S(=O)(=O)Nc2ccc(N3CCN(C)CC3)cc2)cc1	-19.6	0.9	-23.2	0.7	75.0*
Cc1ccc(OCCCCN2CCc3ccccc3C2)cc1	-12.3	7.9	-25.6	0.4	73.4*
CCOC(=O)c1ccccc1NC(=O)CCOc1ccccc1	-6.7	.	.	-0.4	.
CN(C(=O)c1ccncc1)c1nnc(-c2ccccn2)s1	-2.2	2.1	8.5	0.6	34.7*
COc1ccc2c(c1)[nH]c1c(=O)n(Cc3ccccn3)cnc12	12.8	-0.3	4.2	-1.5	15.3
NC(=O)C1CC(=O)N(c2ccc(OCc3ccc([N+](=O)[O-])cc3)cc2)C1 (stereo unspecified)	3.6	8.5	1.5	-0.3	-12.2
COc1cccc(Cn2cnc3c(N)c(C)c(C)cc32)c1	-1.9	-1.7	-0.8	1.9	-7.9
Cc1cccc(S(=O)(=O)NC(=O)C2(C)CCN2C(=O)c2cccc(F)c2)c1 (stereo unspecified)	.	-4.3	-13.7	.	.
Cc1nc2cc(-c3ccccc3)nn2c(C)c1CCC(=O)NCc1cccc(Cl)c1	3.7	.	.	.	.
CC(C)(C)OC(=O)N1CCCC1C(=O)NC(Cc1ccccc1)C(=O)O (stereo unspecified)	7.6	-2.6	0.8	1.6	31.8*
Cc1ccc(S(=O)(=O)N(CC(=O)Nc2cccnc2)c2cccc([N+](=O)[O-])c2)cc1	-23.3	-1.3	-20.7	-0.9	50.2*
CS(=O)(=O)N(CC(=O)Nc1cccc([N+](=O)[O-])c1)c1ccccc1F	5.1	-6.5	-5.0	-0.8	44.4*
COc1ccc([C@@H]2Sc3ccccc3NC(=O)[C@@H]2O)cc1	.	-4.2	-20.0	.	.
COc1cccc(OC)c1C(=O)NC(=O)Nc1c(C)cccc1C	4.8	-3.0	-9.7	1.2	32.1*
O=c1c2ccccc2nc(SCc2cc(F)cc3c2OCOC3)n1Cc1ccco1	-5.1	0.4	-4.1	-0.2	2.6
Cc1ccc(C)c(N2CCN(C(=O)CCS(=O)(=O)c3ccc4c(c3)CC(=O)N4C)CC2)c1	1.3	.	.	-0.2	.
O=c1cc(N2CCCC2)[nH]c(=O)n1-c1ccc(Cl)cc1	-5.3	-5.9	-5.2	0.2	0.9
COc1ccc(OC)c(NC(=O)C(=O)NNC(=O)c2cccs2)c1	19.7	0.1	4.9	-0.4	38.1*
COc1ccc(NCC(=O)N/N=C/c2c(C)nn(Cc3ccccc3)c2Cl)cc1	-4.2	1.3	0.0	-1.2	31.3*
C[C@@H]1ON(C)[C@H]2C[C@H]3c4[nH]c5ccc(-c6ccc7c(c6)OCO7)cc5c4CCN3C(=O)[C@@H]12	.	-5.6	-1.2	.	.
SMILES	D2 PAM-1	D2 ag-1	D2 PAM-2	D2 ag-2	D2 antagonist
Cc1occc1-c1nnc(-c2cc([N+](=O)[O-])cc([N+](=O)[O-])c2)o1	5.5	?	66.2*	0.2	1.3
CCOc1ccc(S(=O)(=O)Nc2cc(Cl)ccc2OC)c2cccnc12	26.5	.	.	0.7	.
O=C1c2ccccc2C(=O)c2c(/C=C/N3CCCCC3)ccnc21	.	?	29.5	.	.
COc1cc(OC)c(NC(=O)NCc2ccc3c(c2)CCN3C(=O)c2ccccc2)cc1Cl	5.5	.	.	0.8	.
O=C(Nc1ccncc1)C1CCN(S(=O)(=O)c2ccc(Cl)cc2)CC1	-5.1	-0.1	2.0	0.8	13.3
CCOC(=O)N1CCN(CC(O)COc2ccc(C(C)C)c(C)c2)CC1 (stereo unspecified)	-19.3	-3.4	-3.0	30.5*	6.7
Cc1ccc(C)c(NC(=O)C(Cc2ccccc2)N2Cc3ccccc3C2=O)c1 (stereo unspecified)	3.2	.	.	.	.
O=C(CCNC(=O)c1ccc(Br)cc1)Nc1cccc(S(=O)(=O)N2CCCC2)c1	-1.0	-3.8	-25.5	-0.7	38.1*
Cc1ccc(NC(=O)CSc2ncc3c(n2)-c2ccccc2N(C)S3(=O)=O)c(Cl)c1	7.2	.	.	0.2	.
Cc1ccc(C(C)C)c(OCc2nn(CC(=O)c3ccc(Cl)cc3)c3[n+]2CCCCC3)c1	-27.9	-11.6	-23.4	1.2	33.0*
Cc1ccc(S(=O)(=O)N2CCN=C2SCc2ccc(Cl)c(Cl)c2)cc1	-4.4	-1.7	4.2	0.7	30.2*
O=C(N1CCCCC1)N1CCN(S(=O)(=O)c2ccccc2)CC1	70.0*	0.9	-12.8	0.5	8.2
CC(=O)Oc1ccc2c(c1)Oc1cc(OC(C)=O)ccc1C21OC(=O)c2ccccc21	-24.4	7.0	?	165.4*	83.5*
O=c1cc(N2CCOCC2)[nH]c(=O)n1-c1ccc(Cl)cc1	-4.1	-3.5	-11.8	-0.1	41.1*
O=C(O)c1ccc([N+](=O)[O-])cc1	.	-1.3	-3.3	.	.
O=c1c2c([N+](=O)[O-])cc([N+](=O)[O-])cc2sn1Cc1ccccc1	.	-7.3	8.3	.	.
CCCc1nc2c3ccccc3ccn2c1CC1CCCCC1	.	-7.1	-12.6	.	.
COc1ccccc1N1CCN(C(CNC(=O)C(=O)NCc2ccc(F)cc2)c2cccnc2)CC1 (stereo unspecified)	.	.	.	-1.4	.
CC(=O)Nc1cccc(C(=O)/C=C/c2ccc(N(C)C)cc2)c1	-2.8	6.1	?	85.9*	35.0*
CC(C)(C)c1ccc(OC(=O)N2CCOCC2)cc1	-4.9	2.8	-3.3	-0.2	31.9*
COc1ccc(OC)c(N2C(=O)CC(Cc3cc(C)cc(C)c3)C2=O)c1 (stereo unspecified)	30.0*	-0.8	10.0	-0.5	9.5
O=c1c2c3c(sc2nc2n1CCCCC2)CCCCC3	8.3	.	.	0.3	56.7*
COc1ccc(OCCCC(=O)NCC(C)C)cc1	-0.7	-2.9	-8.2	0.5	30.6*
COC(=O)[C@H](C)NC(=O)NC1CCN(Cc2ccccc2)CC1	-11.4	-1.8	-20.1	0.1	50.4*

High-throughput results deposited in PubChem by National Center for Advancing Translational Sciences (NCATS).
